Legend:
Test in all cases: log2 ratio of Biotin-Ahx-Ub-VS probe labelling (fragment/DMSO); higher = less target engagement (more negative = stronger competition), active = hit call of the paper (q ≤ 0.05, log2 ratio ≤ -1)
Conditions in all cases: compound concentration: 200 uM; treatment time: 3 h
USP19 = target: T1, USP19 (UniProt O94966)
T1 sequence (whole entry): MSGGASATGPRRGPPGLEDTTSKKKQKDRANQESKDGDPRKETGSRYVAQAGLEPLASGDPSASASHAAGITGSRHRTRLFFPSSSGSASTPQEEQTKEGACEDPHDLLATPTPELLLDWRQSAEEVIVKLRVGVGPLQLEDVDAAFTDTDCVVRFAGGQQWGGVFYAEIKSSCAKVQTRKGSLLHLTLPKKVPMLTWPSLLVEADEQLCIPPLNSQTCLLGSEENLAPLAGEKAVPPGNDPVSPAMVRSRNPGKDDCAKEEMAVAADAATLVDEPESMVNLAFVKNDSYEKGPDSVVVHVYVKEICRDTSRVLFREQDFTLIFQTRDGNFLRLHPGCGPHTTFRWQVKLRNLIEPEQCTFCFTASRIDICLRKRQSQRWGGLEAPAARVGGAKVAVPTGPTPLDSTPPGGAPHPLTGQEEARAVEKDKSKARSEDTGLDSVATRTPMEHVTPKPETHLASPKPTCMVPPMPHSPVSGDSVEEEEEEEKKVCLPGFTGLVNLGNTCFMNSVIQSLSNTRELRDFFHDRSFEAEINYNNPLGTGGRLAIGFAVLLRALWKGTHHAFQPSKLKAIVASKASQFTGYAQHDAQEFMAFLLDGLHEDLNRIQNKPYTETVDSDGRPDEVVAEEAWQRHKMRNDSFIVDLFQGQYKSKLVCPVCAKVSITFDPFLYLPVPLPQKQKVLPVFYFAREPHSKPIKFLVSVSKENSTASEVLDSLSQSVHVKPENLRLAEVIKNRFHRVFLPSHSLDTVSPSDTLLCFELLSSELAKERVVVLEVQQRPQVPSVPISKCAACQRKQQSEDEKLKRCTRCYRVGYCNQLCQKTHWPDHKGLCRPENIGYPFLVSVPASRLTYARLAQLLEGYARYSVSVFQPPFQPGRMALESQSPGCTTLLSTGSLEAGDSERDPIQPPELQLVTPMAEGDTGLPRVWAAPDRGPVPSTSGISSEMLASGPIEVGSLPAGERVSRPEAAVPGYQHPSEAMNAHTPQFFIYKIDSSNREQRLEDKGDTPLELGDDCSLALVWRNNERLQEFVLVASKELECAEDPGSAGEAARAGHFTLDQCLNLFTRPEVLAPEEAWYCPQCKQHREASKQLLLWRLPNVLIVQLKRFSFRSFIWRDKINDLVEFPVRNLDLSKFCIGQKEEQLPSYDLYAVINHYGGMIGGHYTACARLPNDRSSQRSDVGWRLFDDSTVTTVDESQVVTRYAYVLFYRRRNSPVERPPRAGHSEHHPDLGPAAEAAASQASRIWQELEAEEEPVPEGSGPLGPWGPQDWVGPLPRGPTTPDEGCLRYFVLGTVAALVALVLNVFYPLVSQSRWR
Procedure, shortened: (§1)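 Labelling with Biotin-Ahx-Ub-VS (0.5 µM final, 1 h) followed a 3 h triplicate treatment of HEK293T lysate (495 µg per sample, Tris/CHAPS/IGEPAL buffer with protease inhibitors) with fragment at 200 µM or vehicle. Labelled DUBs were NeutrAvidin-enriched, digested with LysC and trypsin, and run by diaPASEF LC-MS/MS. The values, average log2 fragment/vehicle ratios by unpaired t-test, come from global-median-normalised Spectronaut label-free quantities. Proteins with ≥2 unique peptides were used.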

USP22 = target: T2, USP22 (UniProt Q9UPT9)
T2 sequence (whole entry): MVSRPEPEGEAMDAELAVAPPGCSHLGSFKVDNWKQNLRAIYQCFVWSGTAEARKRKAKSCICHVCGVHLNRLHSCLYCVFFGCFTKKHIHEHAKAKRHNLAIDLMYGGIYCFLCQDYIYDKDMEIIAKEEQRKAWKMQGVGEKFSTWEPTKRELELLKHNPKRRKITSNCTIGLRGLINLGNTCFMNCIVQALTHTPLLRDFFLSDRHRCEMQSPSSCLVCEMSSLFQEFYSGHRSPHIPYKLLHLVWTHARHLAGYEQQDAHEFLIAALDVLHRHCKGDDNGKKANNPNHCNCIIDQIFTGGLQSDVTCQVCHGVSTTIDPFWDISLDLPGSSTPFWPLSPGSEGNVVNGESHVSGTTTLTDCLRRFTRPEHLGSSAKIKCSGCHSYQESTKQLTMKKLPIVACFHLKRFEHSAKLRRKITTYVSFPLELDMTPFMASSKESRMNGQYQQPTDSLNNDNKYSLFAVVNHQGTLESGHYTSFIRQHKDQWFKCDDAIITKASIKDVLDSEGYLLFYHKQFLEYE
Procedure, shortened: as §1

USP24 = USP24 (UniProt Q9UPU5)
Procedure, shortened: as §1

USP25 = target: T3, USP25 (UniProt Q9UHP3)
T3 sequence (whole entry): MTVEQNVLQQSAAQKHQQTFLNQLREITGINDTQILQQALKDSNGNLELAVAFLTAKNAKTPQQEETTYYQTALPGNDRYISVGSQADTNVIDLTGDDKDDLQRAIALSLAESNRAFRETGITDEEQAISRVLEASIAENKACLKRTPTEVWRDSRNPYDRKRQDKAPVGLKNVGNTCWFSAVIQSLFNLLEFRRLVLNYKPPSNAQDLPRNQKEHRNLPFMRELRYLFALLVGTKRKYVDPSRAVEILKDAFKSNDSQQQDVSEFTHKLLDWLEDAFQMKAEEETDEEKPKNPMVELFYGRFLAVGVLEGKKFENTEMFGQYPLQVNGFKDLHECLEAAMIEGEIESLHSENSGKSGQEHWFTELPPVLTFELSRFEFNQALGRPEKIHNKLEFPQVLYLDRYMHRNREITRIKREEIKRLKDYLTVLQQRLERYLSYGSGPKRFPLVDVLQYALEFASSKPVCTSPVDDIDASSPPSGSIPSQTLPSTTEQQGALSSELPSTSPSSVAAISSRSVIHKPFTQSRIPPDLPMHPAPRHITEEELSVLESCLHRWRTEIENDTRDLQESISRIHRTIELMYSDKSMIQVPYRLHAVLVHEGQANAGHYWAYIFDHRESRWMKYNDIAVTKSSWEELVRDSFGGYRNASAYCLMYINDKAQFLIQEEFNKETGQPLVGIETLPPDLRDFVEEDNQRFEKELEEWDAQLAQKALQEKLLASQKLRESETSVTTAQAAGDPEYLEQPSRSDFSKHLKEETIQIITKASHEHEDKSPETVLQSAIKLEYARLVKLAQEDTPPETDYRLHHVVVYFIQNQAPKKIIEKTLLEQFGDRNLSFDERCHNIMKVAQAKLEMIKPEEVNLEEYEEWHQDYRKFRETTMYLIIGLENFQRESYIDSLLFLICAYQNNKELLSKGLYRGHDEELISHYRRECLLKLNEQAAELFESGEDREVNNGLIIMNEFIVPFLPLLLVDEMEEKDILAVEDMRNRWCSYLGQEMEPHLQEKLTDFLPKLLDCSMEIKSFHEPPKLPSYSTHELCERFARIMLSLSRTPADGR
Procedure, shortened: as §1

USP28 = target: T4, USP28 (UniProt Q96RU2)
T4 sequence (whole entry): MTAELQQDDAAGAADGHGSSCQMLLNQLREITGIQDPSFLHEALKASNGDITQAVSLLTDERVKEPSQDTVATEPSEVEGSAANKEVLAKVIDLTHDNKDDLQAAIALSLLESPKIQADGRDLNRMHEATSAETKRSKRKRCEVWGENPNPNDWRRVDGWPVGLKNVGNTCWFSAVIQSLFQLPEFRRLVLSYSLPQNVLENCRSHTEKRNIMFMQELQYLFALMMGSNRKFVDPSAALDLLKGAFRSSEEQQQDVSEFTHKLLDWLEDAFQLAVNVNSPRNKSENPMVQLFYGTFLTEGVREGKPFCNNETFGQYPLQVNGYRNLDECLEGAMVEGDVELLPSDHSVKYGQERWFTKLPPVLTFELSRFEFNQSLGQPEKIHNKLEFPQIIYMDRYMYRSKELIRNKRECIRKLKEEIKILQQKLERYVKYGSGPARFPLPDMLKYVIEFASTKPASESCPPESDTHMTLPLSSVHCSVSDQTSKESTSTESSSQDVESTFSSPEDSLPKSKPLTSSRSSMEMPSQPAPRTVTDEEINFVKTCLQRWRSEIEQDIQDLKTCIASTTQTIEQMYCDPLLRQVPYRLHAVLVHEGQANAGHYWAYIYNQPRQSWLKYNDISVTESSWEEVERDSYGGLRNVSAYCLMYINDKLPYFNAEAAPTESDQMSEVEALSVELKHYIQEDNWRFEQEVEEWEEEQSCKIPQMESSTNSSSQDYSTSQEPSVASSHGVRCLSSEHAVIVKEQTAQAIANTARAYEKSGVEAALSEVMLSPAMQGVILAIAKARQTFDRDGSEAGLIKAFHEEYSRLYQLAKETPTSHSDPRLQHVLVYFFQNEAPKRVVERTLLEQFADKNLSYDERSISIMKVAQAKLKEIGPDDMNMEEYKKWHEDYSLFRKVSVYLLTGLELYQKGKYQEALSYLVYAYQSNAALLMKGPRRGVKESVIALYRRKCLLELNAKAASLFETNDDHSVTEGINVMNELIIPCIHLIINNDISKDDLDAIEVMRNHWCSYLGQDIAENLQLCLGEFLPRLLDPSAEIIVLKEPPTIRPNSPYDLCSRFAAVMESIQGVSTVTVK
Procedure, shortened: as §1

Measured: log2 ratio of Biotin-Ahx-Ub-VS probe labelling

Sequence of USP24 (Q9UPU5 whole entry): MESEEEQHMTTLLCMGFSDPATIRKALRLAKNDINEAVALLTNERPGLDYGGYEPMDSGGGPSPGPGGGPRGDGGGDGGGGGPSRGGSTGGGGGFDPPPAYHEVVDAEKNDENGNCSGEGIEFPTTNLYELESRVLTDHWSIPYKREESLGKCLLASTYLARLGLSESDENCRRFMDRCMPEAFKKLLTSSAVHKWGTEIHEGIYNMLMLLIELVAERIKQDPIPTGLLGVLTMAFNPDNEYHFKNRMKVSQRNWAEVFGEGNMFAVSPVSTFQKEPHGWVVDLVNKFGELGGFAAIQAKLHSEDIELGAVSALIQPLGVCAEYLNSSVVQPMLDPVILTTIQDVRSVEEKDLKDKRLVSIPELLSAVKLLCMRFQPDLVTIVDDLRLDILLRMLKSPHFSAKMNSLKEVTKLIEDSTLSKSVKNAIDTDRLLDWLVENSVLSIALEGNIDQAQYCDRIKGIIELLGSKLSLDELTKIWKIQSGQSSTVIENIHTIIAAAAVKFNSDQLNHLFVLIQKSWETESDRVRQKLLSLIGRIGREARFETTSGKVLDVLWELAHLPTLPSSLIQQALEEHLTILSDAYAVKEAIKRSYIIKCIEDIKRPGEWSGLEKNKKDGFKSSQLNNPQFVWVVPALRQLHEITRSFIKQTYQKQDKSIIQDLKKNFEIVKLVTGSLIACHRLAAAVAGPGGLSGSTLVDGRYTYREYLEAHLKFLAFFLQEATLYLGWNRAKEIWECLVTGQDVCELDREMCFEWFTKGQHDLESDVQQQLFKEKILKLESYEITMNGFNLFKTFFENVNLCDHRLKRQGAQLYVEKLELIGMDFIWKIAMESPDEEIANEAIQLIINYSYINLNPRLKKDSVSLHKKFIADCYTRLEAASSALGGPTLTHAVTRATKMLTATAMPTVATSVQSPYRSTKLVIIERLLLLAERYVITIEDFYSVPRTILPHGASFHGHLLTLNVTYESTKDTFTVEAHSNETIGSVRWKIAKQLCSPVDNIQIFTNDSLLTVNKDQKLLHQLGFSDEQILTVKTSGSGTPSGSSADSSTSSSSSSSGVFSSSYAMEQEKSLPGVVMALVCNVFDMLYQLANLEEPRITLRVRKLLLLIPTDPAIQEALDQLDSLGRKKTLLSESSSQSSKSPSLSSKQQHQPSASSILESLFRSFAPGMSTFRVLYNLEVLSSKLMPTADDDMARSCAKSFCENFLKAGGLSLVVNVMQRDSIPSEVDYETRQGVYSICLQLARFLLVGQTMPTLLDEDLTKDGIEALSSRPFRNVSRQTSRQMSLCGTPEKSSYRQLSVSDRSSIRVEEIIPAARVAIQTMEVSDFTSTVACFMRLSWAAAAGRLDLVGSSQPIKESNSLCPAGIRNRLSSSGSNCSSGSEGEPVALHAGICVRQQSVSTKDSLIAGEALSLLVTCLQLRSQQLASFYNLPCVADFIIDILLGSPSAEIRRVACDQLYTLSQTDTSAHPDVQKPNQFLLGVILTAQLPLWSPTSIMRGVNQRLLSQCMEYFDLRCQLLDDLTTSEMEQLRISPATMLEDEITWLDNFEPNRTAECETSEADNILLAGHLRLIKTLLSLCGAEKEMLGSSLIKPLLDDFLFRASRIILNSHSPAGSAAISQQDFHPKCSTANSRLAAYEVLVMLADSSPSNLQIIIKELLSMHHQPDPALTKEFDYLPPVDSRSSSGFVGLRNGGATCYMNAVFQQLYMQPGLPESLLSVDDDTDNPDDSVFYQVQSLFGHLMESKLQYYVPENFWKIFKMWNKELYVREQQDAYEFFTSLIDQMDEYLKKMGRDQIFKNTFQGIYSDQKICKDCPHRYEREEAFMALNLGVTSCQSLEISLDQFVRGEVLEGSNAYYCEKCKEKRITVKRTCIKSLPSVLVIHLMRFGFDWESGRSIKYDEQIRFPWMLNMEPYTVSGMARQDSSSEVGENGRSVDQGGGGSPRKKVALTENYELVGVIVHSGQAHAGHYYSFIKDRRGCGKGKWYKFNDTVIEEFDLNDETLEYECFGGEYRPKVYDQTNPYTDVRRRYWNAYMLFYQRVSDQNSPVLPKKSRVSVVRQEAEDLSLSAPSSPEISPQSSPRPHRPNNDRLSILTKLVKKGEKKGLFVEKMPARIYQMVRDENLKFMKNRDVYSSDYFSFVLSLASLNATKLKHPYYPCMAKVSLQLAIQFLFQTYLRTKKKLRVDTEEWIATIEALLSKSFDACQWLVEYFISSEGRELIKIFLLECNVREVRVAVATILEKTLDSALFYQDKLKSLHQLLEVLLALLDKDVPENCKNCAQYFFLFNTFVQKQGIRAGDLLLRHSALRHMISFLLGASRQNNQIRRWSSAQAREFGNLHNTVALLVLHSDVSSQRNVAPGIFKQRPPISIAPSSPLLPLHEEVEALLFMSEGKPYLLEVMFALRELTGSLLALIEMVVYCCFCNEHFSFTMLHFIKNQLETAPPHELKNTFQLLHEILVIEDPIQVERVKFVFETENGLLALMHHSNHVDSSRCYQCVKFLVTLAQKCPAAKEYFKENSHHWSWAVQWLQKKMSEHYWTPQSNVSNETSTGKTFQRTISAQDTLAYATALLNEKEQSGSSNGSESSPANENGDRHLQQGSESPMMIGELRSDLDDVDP

O=C(CCl)N1CCCN(C(=O)c2ccc(Cl)cc2)CC1
inactive: USP19 -0.449 | USP22 -0.095 | USP24 -0.433 | USP25 -0.628 | USP28 -0.618
